High-throughput results deposited in PubChem BioAssay by National Center for Advancing Translational Sciences (NCATS).
Compounds with a hit are over-represented: about 19% of the library has one in this group of screens.
DT40 TDP1 no CPT = qHTS for Inhibitors of human tyrosyl-DNA phosphodiesterase 1 (TDP1): qHTS in cells in absence of CPT; DT40 Tdp1-/- hTDP1 cells, no CPT, ATP luminescence, 48 h; Potency, µM (doses to about 46.2 µM), for the others: at the top dose activity change, negative = growth inhibition, actives largely listed as inhibitors; hit rate 15% among 420,000; further: potency means the concentration at half of the fitted maximal effect; on the % scale 0 is the no-effect control and ±100 the full control effect; nearly all actives have a fitted effect of over 55% in size
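A cellular qHTS used chicken DT40 cells lacking endogenous Tdp1 but carrying stably transfected human TDP1. Compounds were applied without camptothecin, and cell growth kinetics were judged by ATP-dependent luminescence after ≥48 hr.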
IL1B secr inh = qHTS for Inhibitors of Inflammasome Signaling: IL-1-beta AlphaLISA Primary Screen; THP-1 LPS/ATP IL-1B secretion, AlphaLISA, 16 h; active compounds read low; activity change, % at 57.5 µM; hit rate 4.7% among 360,000; AID 743279, 2014; in the data active means activity change below about -50%; inconclusive means mostly about -30% to -49%; further: on the % scale 0 is the no-effect control and ±100 the full control effect
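THP-1 cells pretreated 1 hr with compounds (up to 57.5 uM final), then stimulated with LPS (250 ng/mL final) plus ATP (1.25 mM final); secreted IL-1B measured by AlphaLISA after 16 hr, decreased signal indicating inhibition.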
TGFb SMAD3 inh = qHTS for Inhibitors of TGF-b; Potency, µM (doses to about 46.1 µM), for inactives: at the top dose activity, negative = inhibition, hits mostly inhibitors; hit rate 1.2% among 410,000; HepG2 CAGA-GFP TGF-b/SMAD3 reporter, GFP fluorescence, 18 h; TGF-beta stimulated, 500 pg/mL final; AID 588855, 2011; further: potency means the concentration at half of the fitted maximal effect; on the % scale 0 is the no-effect control and ±100 the full control effect; nearly all actives have a fitted effect of over 65% in size
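HEPG2 CAGA-GFP, 1000 cells/well; 2 h settle, 37 C; cpd via pin tool; TGF-b 500 pg/mL final; 18 h, 37 C; GFP imaging ex488/em500-530; %Activity normalised to -TGF-b and +DMSO controls; CRC fit, curve class.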
HepG2 viability = qHTS for Inhibitors of TGF-b: Cytotox Counterscreen. HepG2 CAGA-GFP viability, ATP luminescence, 18 h. Potency, µM (titrated, usually from 46.1 µM), inactives show at the highest dose activity change, negative = cytotoxicity, actives largely listed as cytotoxic. hit rate 0.76% among 410,000; further: potency means the concentration at half of the fitted maximal effect
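HepG2 CAGA-GFP cells (1000/well, DMEM with 1% FBS) received compound, then TGF-beta at 500 pg/mL final, and were incubated 18 hours at 37 degrees C. Viability was read by CellTiter-Glo luminescence. Media-only wells were set as complete cell-killing and DMSO as no toxicity.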
ASM inhibitor = Inhibitors of Secretory Acid Sphingomyelinase (S-ASM): qHTS; Potency, µM (series often up to 57.5 µM), for inactives: at the highest dose activity change, negative = inhibition, usual class: inhibitors; hit rate 0.006% among 340,000; Sphingomyelin phosphodiesterase (Homo sapiens), P17405; placental ASM, HMU-PC fluorogenic substrate, 60 min; further: potency means the concentration at half of the fitted maximal effect
Target sequence (P17405 47-631 limits assumed): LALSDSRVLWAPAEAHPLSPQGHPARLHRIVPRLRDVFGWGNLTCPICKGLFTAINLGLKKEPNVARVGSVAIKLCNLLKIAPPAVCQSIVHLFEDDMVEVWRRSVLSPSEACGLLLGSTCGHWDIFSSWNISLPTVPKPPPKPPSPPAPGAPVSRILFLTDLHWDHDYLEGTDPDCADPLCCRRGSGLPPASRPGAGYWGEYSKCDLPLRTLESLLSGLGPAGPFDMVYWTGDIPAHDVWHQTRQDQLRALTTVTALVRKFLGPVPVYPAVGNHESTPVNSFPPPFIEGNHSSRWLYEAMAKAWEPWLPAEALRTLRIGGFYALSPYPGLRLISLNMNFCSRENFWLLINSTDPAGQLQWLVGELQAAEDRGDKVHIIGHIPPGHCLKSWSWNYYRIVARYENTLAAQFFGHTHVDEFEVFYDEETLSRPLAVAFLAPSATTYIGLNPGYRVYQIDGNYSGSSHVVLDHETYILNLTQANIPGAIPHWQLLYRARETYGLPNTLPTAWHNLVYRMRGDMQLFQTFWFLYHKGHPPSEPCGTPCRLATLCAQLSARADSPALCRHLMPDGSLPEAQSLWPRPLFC
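HMU-PC0 cleavage (9 uM final) by human placental ASM, 60 min at 37 °C following 10 min compound exposure at RT; stopped at pH 10, fluorescence Ex 386/Em 447 nm.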
DT40 TDP1 CPT = qHTS for Inhibitors of human tyrosyl-DNA phosphodiesterase 1 (TDP1): qHTS in cells in presence of CPT | chicken DT40 Tdp1-/-;hTDP1 cells + 20 nM CPT, ATP luminescence, 48 h | Potency, µM (highest dose often 46.2 µM), without a hit: at the top dose activity change, negative = growth inhibition, actives largely listed as inhibitors | hit rate 12% among 420,000 | AID 686979, 2013; further: potency means the concentration at half of the fitted maximal effect; on the % scale 0 is the no-effect control and ±100 the full control effect; nearly all actives have a fitted effect of over 55% in size
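Chicken DT40 Tdp1-/- cells stably complemented with human TDP1 were seeded at 400 cells/well in medium containing 20 nM camptothecin, exposed to pin-transferred compounds, and grown at 37 °C for at least 48 hr. Viability was read as ATP luminescence.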
* marks the source's active call; other numbers are inactive results; [ ] = dose if it differs, or a comment. Unless noted, the call rests on the fitted dose curve; in most records, active means well fitted curve in the direction sought with a large enough effect; inconclusive means small, poorly fitted or top-dose-only effect, or another doubt; inactive means no such curve, though single readings can be large; an effect the other way counts as inactive or inconclusive.

What do the screens show for `CC(C)Cc1nc2cc(NS(=O)(=O)N(C)C)cc(C(=O)N3CCOc4ccccc4C3)c2n1C`?
DT40 TDP1 no CPT: -15%; DT40 TDP1 CPT: -2%[9.04 µM]

What do the screens show for `CC(=O)c1cccc(-c2ccnc3c2CC(C(=O)Nc2ccccc2)O3)c1` (configuration not stated)?
DT40 TDP1 no CPT: inconclusive; IL1B secr inh: -5; TGFb SMAD3 inh: 9%; HepG2 viability: -13%; DT40 TDP1 CPT: 16µM*

How did O=C(c1ccc(C(F)(F)F)cc1)C1CCCN(Cc2cccn2-c2ncccn2)C1 (configuration not stated) do in these assays?
DT40 TDP1 no CPT: 26µM*; IL1B secr inh: -73*; TGFb SMAD3 inh: -17%; HepG2 viability: -23%; ASM inhibitor: 2%; DT40 TDP1 CPT: inconclusive

How did O=C(CCC(=O)N/N=C/c1ccc(Br)s1)NCc1ccccc1 do in these assays?
DT40 TDP1 no CPT: inconclusive; IL1B secr inh: -7; TGFb SMAD3 inh: -8%; HepG2 viability: 3%; ASM inhibitor: 2%; DT40 TDP1 CPT: inconclusive

What do the screens show for `Cc1ccc(-n2nc(C)c3c(C)c(CCC(=O)O)c(C)nc32)cc1C`?
DT40 TDP1 no CPT: 10%; IL1B secr inh: 104; TGFb SMAD3 inh: 2%; HepG2 viability: -74%; ASM inhibitor: -1%; DT40 TDP1 CPT: -10%

Results for COc1ccc(-c2cc(NC(C)=O)c3ncc(-c4ccc(F)cc4)n3c2)cc1OC ?
DT40 TDP1 no CPT: 15µM*; IL1B secr inh: -18; TGFb SMAD3 inh: -13%; HepG2 viability: -27%; DT40 TDP1 CPT: 23µM*

How did Cc1ccc2onc(CNC(=O)N3CCN(c4cc(Cl)ccc4C)CC3)c2c1 do in these assays?
DT40 TDP1 no CPT: inconclusive; TGFb SMAD3 inh: inconclusive; HepG2 viability: -20%; DT40 TDP1 CPT: inconclusive

Results for Cc1cc(C)cc(OCC(=O)NCC(c2ccc(Cl)cc2)N2CCCCC2)c1 (configuration not stated) ?
DT40 TDP1 no CPT: 16µM*; TGFb SMAD3 inh: -15%; HepG2 viability: -13%; DT40 TDP1 CPT: 21µM*

How did COc1ccc2c(c1)C(=O)N1[C@H]3c4cc(Br)ccc4OC[C@@H]3[C@H](c3ccccc3)[C@]1(C)C(=O)N2 do in these assays?
DT40 TDP1 no CPT: inconclusive; IL1B secr inh: -18; TGFb SMAD3 inh: inconclusive; HepG2 viability: -31%; ASM inhibitor: -20%; DT40 TDP1 CPT: inconclusive

Results for O=C(CN1CCN(C(=O)CNC(=O)c2ccc3c(c2)OCO3)CC1)Nc1ccc(F)cc1 ?
DT40 TDP1 no CPT: inconclusive; IL1B secr inh: -11; TGFb SMAD3 inh: 19%; HepG2 viability: -2%; ASM inhibitor: 1%; DT40 TDP1 CPT: 8%

How did COc1ccc(N2CCN(C(=O)c3ccc4c(c3)CC(c3ccccc3)OC4=O)CC2)cc1 (configuration not stated) do in these assays?
DT40 TDP1 no CPT: 21µM*; IL1B secr inh: -11; TGFb SMAD3 inh: -6%; HepG2 viability: -10%; ASM inhibitor: -5%; DT40 TDP1 CPT: inconclusive
